Screening data as filed in PubChem BioAssay.
Only some compounds are listed: those with a hit (about 4.3% of all), similar ones and a draw of the others.
SMARCA2 activ: activators of SMARCA2 function; MG213 cells, MMTV-luciferase reporter, dexamethasone, overnight; activation, % at 9.1 µM; 370,000 tested, 1% active; in the data active = activation above about 7.8%;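 also: 0% = vehicle wells and 100% = reference activator wells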
esBAF inh: SWI/SNF esBAF complex inhibition; mouse ES cells, Bmi1-luciferase knock-in reporter, 24 h; 100% = twice the neutral-well signal; reporter increase, % at 12.5 µM; 350,000 tested, 2% active; in the data active = activation above about 40%; inconclusive = no clear call, values can overlap the other calls;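 also: 0% = median of the plate's neutral control wells and 100% = double that signal; a rise in the Bmi1 reporter signal indicates esBAF inhibition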
MITF TRPM1 HTS: increases MITF-driven TRPM1 promoter luciferase signal | SK-MEL-5 TRPM1-promoter luciferase, 24 h; % of positive control, neutral wells = 0 | activation, % at 12.5 µM | 300,000 tested, 0.75% active | AID 588334;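 active = mean activation of at least 80% with every replicate also reaching 80%; inconclusive = mean reaches 80% but some replicate falls short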;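 also: 0% = neutral control wells and 100% = parthenolide positive control wells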
Wnt act: activators of Wnt/beta-catenin signaling; Wnt/beta-catenin reporter cell assay, activator, plate reader; activation, % at 9.35 µM; 300,000 tested, 1.2% active; AID 743398; in the data active = activation above about 30%, passing the limit was not always enough; inconclusive = no clear call, values can overlap the other calls;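 also: 0% = neutral control wells and 100% = positive control wells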
FGF22 binding: binders of recombinant human FGF22 by thermal shift; Q9HCT0; SYPRO orange fluorescence; percent of sucrose octasulfate shift, DMSO zero; activity (Tm shift, normalised), % at 9.99 µM; 340,000 tested, 1.5% active; AID 651658;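 active = mean Tm shift, scaled 0 neutral to 100 positive control, at about 1.3% or above, every replicate too, limit read from the data; inconclusive = no clear call, values can overlap the other calls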
MLL AF4-AF9 inh: MLL-AF4/AF9 protein interaction inhibition; inhibition, % at 10 µM; AID 651704; AlphaScreen, biotin-AF4 peptide binding to FLAG-AF9; 350,000 tested, 0.47% active;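 active = every replicate reaching a set inhibition limit, whatever the replicate mean, cut at about 25% in these data; inconclusive = mean inhibition reaches that limit but some replicates miss it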;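 also: 0% = plate neutral control median and 100% = total signal loss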
Target sequence (P42568 whole entry, looked up): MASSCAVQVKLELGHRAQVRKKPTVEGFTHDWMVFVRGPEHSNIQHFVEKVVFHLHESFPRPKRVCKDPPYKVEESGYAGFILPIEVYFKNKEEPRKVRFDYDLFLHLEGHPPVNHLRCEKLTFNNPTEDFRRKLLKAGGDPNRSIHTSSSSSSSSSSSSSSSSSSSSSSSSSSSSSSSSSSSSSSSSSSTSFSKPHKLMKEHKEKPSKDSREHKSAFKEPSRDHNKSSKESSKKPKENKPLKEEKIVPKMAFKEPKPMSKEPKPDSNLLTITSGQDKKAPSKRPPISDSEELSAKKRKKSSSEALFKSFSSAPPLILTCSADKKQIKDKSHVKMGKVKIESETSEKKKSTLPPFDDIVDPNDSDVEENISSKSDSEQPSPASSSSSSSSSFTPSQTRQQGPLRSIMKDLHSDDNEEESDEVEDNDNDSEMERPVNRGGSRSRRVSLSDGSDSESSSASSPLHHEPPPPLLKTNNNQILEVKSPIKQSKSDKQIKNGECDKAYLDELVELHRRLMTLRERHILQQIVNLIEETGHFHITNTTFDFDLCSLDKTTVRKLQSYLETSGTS
Numbers without * were called inactive; ? = inconclusive; nt = no result given.

SMILES	SMARCA2 activ	esBAF inh	MITF TRPM1 HTS	Wnt act	FGF22 binding	MLL AF4-AF9 inh
Cc1ccc(C)c(NC(=O)c2cc(-c3cc(C)ccc3O)n[nH]2)c1	2	50*	117*	26	0	-3
Cc1c(C(=O)N2CCCC(C(F)(F)F)C2)oc2ccccc12 (stereo not drawn)	-1	8	29	-1	0	1
CCN1CCN(CCCN(Cc2ccco2)C(=S)Nc2ccc(Cl)cc2)CC1	0	10	4	-1	42	6
OC(CN1CCN(Cc2ccccc2)CC1)c1ccc(Br)cc1 (stereo not drawn)	-3	nt	3	-2	0	2
CCCNC(=O)C[C@@H]1CC[C@@H]2[C@@H](COc3ccc(NC(=O)NCCC)cc3C(=O)N2C)O1	nt	nt	nt	nt	nt	1
COc1cc(CCC(C)=O)ccc1OC(=O)c1c(-c2c(F)cccc2Cl)noc1C	-4	nt	nt	-1	0	-2
O=C(Cn1cncn1)c1ccc(Cl)cc1	-1	-2	-5	0	0	3
CNC[C@H]1OCCCC[C@H](C)Oc2ccc(NC(=O)Nc3ccc(F)cc3)cc2C(=O)N([C@H](C)CO)C[C@H]1C	nt	-10	nt	nt	0	0
CCC(=O)Nc1cccc(-c2nc3ccc(C)cc3o2)c1	0	40	nt	38*	0	-1
CCCNC(=O)C[C@H]1CC[C@H]2[C@@H](COC[C@H](O)CN2C(=O)c2cc(Cl)cc(Cl)c2)O1	nt	2	nt	nt	0	-2
COc1ccccc1N1CCN(C(=O)CSc2ccccc2)CC1	3	49*	65	nt	nt	nt
COc1ccc(NC(=O)Nc2nccs2)cc1	4	32	33	nt	nt	nt
O=C(NC1CCCCC1)c1cc(-c2ccc(O)cc2)on1	5	42*	93*	-3	0	0
O=C(C[C@@H]1CC[C@H](NC(=O)c2cccnc2)[C@H](CO)O1)NCc1ccc(Cl)c(Cl)c1	nt	-2	nt	nt	0	3
CC(=O)c1cnc2cc(-c3cccc(Br)c3)nn2c1C	2	50*	56	14	0	-4
CCCNC(=O)N1C[C@@H](O)COC[C@@H]2O[C@@H](CC(=O)N[C@@H]3CCN(Cc4ccccc4)C3)CC[C@H]21	nt	-1	nt	nt	0	nt
O=C(N/N=C/c1cn(-c2ccccc2)nc1-c1ccc2c(c1)OCCO2)c1ccncc1	2	53*	9	15	nt	-4
CCCC(=O)Nc1ccc2c(c1)C(=O)N(C)[C@@H]1CC[C@@H](CC(=O)NCc3ccccc3Cl)O[C@@H]1CO2	nt	1	nt	nt	0	0
COP(=O)(OC)c1nc(-c2ccccc2)oc1NCc1ccccc1	-2	nt	9	0	nt	nt
O=C(Nc1cccc(-c2cn3c(n2)SCC3)c1)c1ccc2c(c1)OCO2	0	49*	19	9	0	-1
Cc1cc(C)n(-c2nc(-c3cccc(Cl)c3)cs2)n1	3	49*	nt	-2	nt	nt
O=C(CCC(=O)OCC(=O)c1cccc([N+](=O)[O-])c1)Nc1cccc(Cl)c1Cl	1	nt	-7	40*	nt	nt
C[C@@H]1CN([C@H](C)CO)C(=O)Cc2cc(NC(=O)CCCCCC(=O)Nc3ccccc3N)ccc2O[C@@H]1CN(C)CC1CC1	nt	2	nt	nt	0	4
CC(=O)c1cccc(NC(=O)CSc2n[nH]c(-c3ccncc3)n2)c1	0	3	0	-1	1.7*	-1
O=C(c1ccc2c(c1)OCO2)N1C[C@H]2[C@@H](c3ccccc31)[C@H](CO)N2Cc1ccccc1Cl	nt	-7	nt	nt	-1	1
SMILES	SMARCA2 activ	esBAF inh	MITF TRPM1 HTS	Wnt act	FGF22 binding	MLL AF4-AF9 inh
Cc1ccc(Cn2cc(COC(=O)NCC(C)C)nn2)cc1	-1	nt	nt	nt	nt	nt
Cc1c(N2C(=O)/C(=C/C3CC=CCC3)SC2=S)c(=O)n(-c2ccccc2)n1C (stereo not drawn)	-2	nt	nt	2	0	4
O=C(Nc1nnc(-c2ccco2)s1)C1CCCCC1	2	77*	72	nt	nt	nt
COc1ccc(CNC(=O)Cn2cccc2C(=O)c2ccccc2C)cc1	3	47*	67	12	0	0
O=C(NNC(=O)c1cc2ccccc2oc1=O)c1ccccc1	0	55*	nt	9	0	0
Cc1cc(CNC(=O)c2cccc(OC3CCN(S(=O)(=O)N(C)C)CC3)c2)on1	0	71*	36	2	0	-1
Cc1c(C(=O)N2CCN(C)CC2)oc2c1C(=O)CC(C)(C)C2	5	-2	2	-1	0	1
O=S(=O)(Nc1cccc(-c2ccc(N3CCCCCC3)nn2)c1)c1ccc(C(F)(F)F)cc1	4	56*	51	-1	0	0
C[C@]12CS(=O)(=O)C[C@H]1SC(=S)N2c1ccccc1	0	3	-6	1	0	-1
O=C(Nc1ccc(C(F)(F)F)cc1)c1ccc2ncsc2c1	6	58*	nt	12	1	-4
O=C1CN(/N=C/c2ccc([N+](=O)[O-])o2)C(=O)N1	-7	2	nt	2	0	25*
Cn1cc(Cl)c(C(=O)Nc2nc3ccc(Cl)cc3s2)n1	3	112*	64	nt	nt	nt
O=C(c1ccc(-c2cccc(C(F)(F)F)c2)o1)N1CCOCC1	4	71*	57	-1	nt	nt
CC(=O)c1ccc(NC(=S)N2CCC(Cc3ccccc3)CC2)cc1	-4	nt	8	40*	0	2
COc1ccc(/C=C/C(=O)Nc2cc(S(=O)(=O)N3CCOCC3)ccc2N2CCCC2)cc1OC	5	nt	-11	-1	43*	5
COc1ccc(C(=O)COC(=O)c2ccccc2O)c(OC)c1	5	76*	65	50*	0	-2
Cc1cccn2cc(-c3ccccc3)nc12	3	nt	38	nt	nt	nt
Cc1nn(C)c(Cl)c1CN1CCC(CO)(CCOc2ccccc2)CC1	-6	-6	-2	-2	44*	-11
O=C(C1CCCCC1)N1CC[C@@H]2[C@@H](CO)Nc3ccc(C#Cc4ccc(F)cc4)cc3[C@@H]21	nt	nt	nt	nt	nt	12
O=C(c1cc2c(c(-c3cccc(-c4ccc(F)cc4)c3)n1)[C@H](CCO)N(C(=O)c1ccc3c(c1)OCO3)C2)N1CCOCC1	-1	nt	nt	-2	0	3
O=C(NNC(=O)c1ccc(F)cc1F)c1ccc2c(c1)OCO2	4	nt	54	1	44*	-2
O=C(N/C=C/n1cnc2cc(C(F)(F)F)ccc21)c1ccccc1F	3	nt	-2	0	44*	0
Cc1nc2ccc(NC(=O)CCS(=O)(=O)c3ccccc3)cc2s1	1	nt	6	12	0	-2
CCOC(=O)C1CCCN(C(=O)COC(=O)c2cccs2)C1 (stereo not drawn)	0	3	23	-5	0	-2
O=S(=O)(CS(=O)(=O)c1ccccc1Br)c1ccccc1Br	0	nt	nt	-3	0	-1
COC(=O)C1CN(C(=O)OC(C)(C)C)C2=C1C(=O)CC(C)(C(=O)OC(C)(C)C)C2 (stereo not drawn)	-2	nt	nt	nt	nt	nt
CN=C1S/C(=C\c2ccc(O)c(Br)c2)C(=O)N1C	1	23	-5	9	0	5
C/C(=N\NC(=O)c1ccc(C)cc1C)c1ccc2c(c1)Nc1ccccc1S2	11*	37	8	8	nt	nt
